Source: PubChem BioAssay
Many of the other results were omitted from the sample, so hits are more common in it than they were.
VHR inh color: blocks the human dual specificity phosphatase VHR1; inhibition, % at 20 µM; recombinant VHR phosphatase, colorimetric substrate read-out; P51452; hit rate 0.7% among 50,000; in the data active = inhibition above about 60%
Target sequence (P51452 whole entry, looked up): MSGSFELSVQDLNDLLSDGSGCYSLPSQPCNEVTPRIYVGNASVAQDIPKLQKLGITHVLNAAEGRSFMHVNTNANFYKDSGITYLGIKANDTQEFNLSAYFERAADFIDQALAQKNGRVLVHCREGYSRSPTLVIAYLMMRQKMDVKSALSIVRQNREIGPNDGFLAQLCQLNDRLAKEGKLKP
Each line names hits and unclear results; the compound was inactive in the other large screens.

O=C(c1ccc(Cl)c(Cl)c1)N1CCN(C/C=C/c2ccccc2)CC1	none
CCOc1ccc(N2C(=O)CC(N3CCCCC3)C2=O)cc1 (stereo not given)	VHR inh color 102
O=C(CSc1nc2ccc(N3C(=O)c4ccccc4C3=O)cc2s1)Nc1ccc(F)cc1	none
COc1cc(C(=O)Oc2ccc(/C=N/NC(=O)COc3cccc4ccccc34)cc2)cc(OC)c1OC	none
Cc1cc2c(cc1C)NC(c1c(F)cccc1F)C1=C(CC(C)(C)CC1=O)N2 (stereo not given)	none
COc1cc(C2CC(=O)Nc3c2ccc2ccccc32)cc(Br)c1OC (stereo not given)	VHR inh color 103
N#C/C(=C\c1ccc(-c2ccc3c(c2)COC3=O)o1)c1nc2ccccc2[nH]1	VHR inh color 64
O=C1N=c2ccccc2=C1c1sc(=S)n(Cc2ccco2)c1O	none
COc1cc(NC(=O)c2cccc(OC)c2)cc(OC)c1	none
O=C(O)/C=C/C(=O)Nc1ccc2c(c1)OCO2	none
COc1ccc(/C(O)=C2/C(=O)C(=O)N(c3ccccn3)C2c2cccnc2)cc1 (stereo not given)	none
C=COCCNC(=O)C(=O)Nc1ccc(OC)cc1	none
COc1ccc(C2/C(=C(/O)c3ccccc3)C(=O)C(=O)N2c2cccc([N+](=O)[O-])c2)cc1 (stereo not given)	none
O=[N+]([O-])c1ccc(F)c(NS(=O)(=O)c2cc(Cl)ccc2Cl)c1	none
COC(=O)c1cc(NC(=O)COc2ccccc2C)cc(C(=O)OC)c1	none
Cc1cc([N+](=O)[O-])ccc1NC(=S)NC(=O)/C=C/c1ccccc1	none
CCOC(=O)C1=C(O)/C(=C/c2cc(C)n(-c3ccc(C)c(C)c3)c2C)N=C1C	none
O=C(CCN1C(=O)c2cccc([N+](=O)[O-])c2C1=O)NCC1CCCO1 (stereo not given)	none
CCn1c(CCCO)nc2ccccc21	none
CCOC(=O)C(=O)N1c2ccccc2CCc2ccccc21	none
CCOc1ccc(N2Cc3ccc(C(=O)NN)cc3C2)cc1	VHR inh color 91.0
COc1ccc(Oc2c(C(F)(F)F)oc3c(CN(C)C)c(O)ccc3c2=O)cc1	none
CCc1cc(C)cc(OCCOc2ccc(/C=N/n3cnnc3)cc2)c1	none
CCOc1ccccc1-n1c(O)c(C=C2C=CC=N2)c(=O)[nH]c1=O	none
COc1ccc(C2CC(=O)C3=C(C2)Nc2ccccc2N(C(C)=O)C3c2ccc(OC)c(OC)c2)cc1 (stereo not given)	none
O=C(Nc1cccc2ccccc12)C1(c2ccccc2)CC1(Cl)Cl (stereo not given)	VHR inh color 117.7
CCCCOc1ccc(C(=O)Nc2sc(C)c(CC)c2C(N)=O)cc1	VHR inh color 70
COc1ccc(CNCc2cccc(Cl)c2)cc1OC	none
COc1ccc(S(=O)(=O)Nc2ccccc2C(N)=O)cc1	none
CC(C)C1=NN2C(=N)/C(=C/c3ccc(-c4cccc([N+](=O)[O-])c4)o3)C(=O)N=C2S1	none
COc1ccc(O)c(CN2CCN(Cc3ccc(SC)cc3)CC2)c1	none
CN1C(=O)/C(=C\c2cc(Cl)ccc2OCc2ccc(F)cc2)SC1=S	none
CCCC1=NN2C(=N)/C(=C/c3ccc(-c4ccc([N+](=O)[O-])cc4Br)o3)C(=O)N=C2S1	VHR inh color 111
O=C(Nc1ccc(Cl)cc1)c1ccc(-c2cccc(Cl)c2)o1	none
N#CC(C#N)=Cc1ccc(-c2ccc3c(c2)COC3=O)o1	none
O=C(CCN1C(=O)c2ccccc2C1=O)NCc1ccncc1	none
CC(=O)Nc1ccc(C2Nc3cc(C)c(C)cc3NC3=C2C(=O)CC(C)(C)C3)cc1 (stereo not given)	VHR inh color 100
O=C1N=c2ccc(Cl)cc2=C1c1sc(=S)n(Cc2ccco2)c1O	VHR inh color 68
CC1(C)c2ssc(=S)c2-c2ccccc2N1C(=O)CSc1nnc(N)s1	none
COc1cc(C=Nc2ccc(Nc3ccccc3)cc2)ccc1OCc1ccccc1	none
CCN1C(=O)/C(=C\c2ccc(-c3ccccc3Cl)o2)SC1=S	none
O=C1C=CC(=O)c2c1c(-c1ccccc1)nn2-c1ccccc1	VHR inh color 86
CCCOC(=O)c1ccc(NC(=O)c2ccc(-c3cccc(Cl)c3)o2)cc1	VHR inh color 109.3
COc1ccccc1NC(=O)CCN1C(=O)S/C(=C/c2ccc(OC)c(OC)c2)C1=O	none
COc1c(Cl)cc(C(=O)Nc2cc(C)ccc2C)cc1Cl	none
CCCC1=NN2C(=N)/C(=C/c3ccc(-c4ccccc4C(=O)OC)o3)C(=O)N=C2S1	VHR inh color 116
COc1ccc(-c2csc(Nc3ccc(N)cc3)n2)cc1OC	VHR inh color 90
O=C(O)C(Cc1ccccc1)NC(=S)Nc1ccccc1 (stereo not given)	VHR inh color 99
COc1nc(Nc2ccc(Cl)c(Cl)c2)nc(N(C)C)n1	none
COc1ccc(OC)c(N2C(=O)CCC2=O)c1	none
COc1cc(C2CC(=O)Nc3c2ccc2ccccc32)cc(OC)c1OC(C)=O (stereo not given)	none
CCOC(=O)C1=C(C)NC(C)=C(C(=O)OC)C1c1ccc(Cl)cc1 (stereo not given)	none
O=C1c2ccccc2C(=O)N1CC(O)Cn1c2ccccc2c2ccccc21 (stereo not given)	none
Cc1ccc(C(=O)O)cc1-n1c(C)ccc1C	none
CCOC(=O)c1[nH]nc2c1C(=O)N(c1ccc(Br)cc1)C2=O	VHR inh color 98
C=CCN1C(=O)/C(=C\c2ccc(-c3cccc([N+](=O)[O-])c3)o2)C(=O)NC1=S	none
CCOc1ccccc1NC(=O)c1ccccc1	none
COc1cccc(N2C(=O)NC(=O)/C(=C/C=C/c3ccccc3[N+](=O)[O-])C2=O)c1	none
Cc1ccc(S(=O)(=O)N2c3ccccc3C(C)CC2(C)C)cc1 (stereo not given)	none
O=C(O)CN1C(=O)/C(=C\c2ccc(-c3ccccc3Cl)o2)SC1=S	VHR inh color 82.7
CC1(C)OC(=O)C(=Cc2ccc(I)o2)C(=O)O1	VHR inh color 86.8
O=C(CN(c1ccccc1)S(=O)(=O)c1ccccc1)NCc1ccncc1	none
CCc1c(C)sc(NC(=O)c2cccnc2)c1C(N)=O	none
Cc1nc(NC(=O)c2ccccc2)sc1-c1csc(Nc2cccc(C(=O)O)c2)n1	none
c1ccc(Nc2nc(-c3ccncc3)cs2)cc1	none
CC1=C(C#N)c2nc(N)c(C#N)c(C)c2/C1=C\c1ccc(C)o1	none
O=C1c2ccccc2NC(c2ccc(Br)cc2)N1Cc1ccco1 (stereo not given)	none
CC(C)c1ccc(NC(=O)c2cnn(-c3ccccc3)c2NC(=O)c2ccco2)cc1	none
Cn1ccnc1SCC(=O)N1c2ccccc2-c2c(ssc2=S)C1(C)C	none
COc1ccc(Nc2nc(-c3ccc4ccccc4c3)cs2)cc1	none
CSCCC(C(=O)O)N1C(=O)/C(=C\c2ccc(-c3ccc([N+](=O)[O-])cc3)o2)SC1=S (stereo not given)	VHR inh color 81
Cc1[nH]c2ccccc2c1/C=C/c1nc2ccccc2c(=O)n1-c1ccc([N+](=O)[O-])cc1	none
C=C(C)CNC(=S)Nc1sc2c(c1C(=O)OCC)CCCC2	none
O=S(=O)(Oc1ccc2ccccc2c1)c1ccc(F)cc1	none
COc1cc(C(=O)O)c(-n2c(C)ccc2C)cc1OC	none
CCC(C)C(NC(=S)Nc1ccccc1)C(=O)O (stereo not given)	VHR inh color 98
O=C(Nc1nccs1)C1(c2ccccc2)CC1(Cl)Cl (stereo not given)	none
CCOc1cc(/C=N\n2cnnc2)ccc1OCCOCCOc1ccc(C)cc1	none
CCOC(=O)c1ccc(N2C(=O)NC(=O)/C(=C/c3ccc(OC)c(OC)c3)C2=O)cc1	none
C=CCN1C(=O)/C(=C/c2ccccc2Cl)C(=O)NC1=S	none
Cc1cc(C(=O)N/N=C/c2ccc(-c3cccc(C(=O)O)c3)o2)n[nH]1	none
